Laboratory results as given in PubChem BioAssay (NCATS).
Results filed as inconclusive are left out. Entries that show only a call come without a potency. Active and inactive are the calls of the source. Calls follow the shape of the dose curve; as a rule, active = well fitted inhibition curve with a large enough effect; inconclusive = small, poorly fitted or top-dose-only effect; inactive = no such curve, though single readings can be large or run the other way.

target: Retinaldehyde dehydrogenase 3 (Homo sapiens) (UniProt P47895); test: qHTS for Inhibitors of the Aldehyde Dehydrogenase Family (ALDH1A3) Primary screen (AID 2061315); conditions: ALDH inhibition qHTS; series mostly up to 56 µM

| Structure (SMILES) | Potency | activity change, negative = inhibition |
| --- | --- | --- |
| COC1CCCC/C(C)=C/C2C=C(C)C(C)C3C(CC(C)C)NC(=O)C23C(=O)C1 (configuration not stated) | inactive |  |
| COCC1OC(OC(C)(C)C2CCC3(C)C=C(C4CCC5C4(C)CC(O)C4OC(C(C)(C)O)CCC45C)CCC3O2)C(NC(C)=O)C(O)C1O (configuration not stated) | inactive |  |
| O=S(=O)(Nc1ccc(C(O)(C(F)(F)F)C(F)(F)F)cc1)c1cccs1 | inactive |  |
| CC(=O)OC[C@]12[C@@H](OC(=O)c3ccoc3)C[C@@H]3[C@@H](OC(C)=O)[C@]1(OC3(C)C)[C@@](C)(O)C[C@H](OC(=O)c1ccoc1)[C@@H]2OC(=O)c1ccoc1 | inactive |  |
| CC(=O)O[C@H]1[C@H](Oc2ccccc2COC(=O)C2(O)C=CCCC2=O)O[C@H](CO)[C@@H](O)[C@@H]1O (some centres not stated) | inactive |  |
| CS(=O)(=O)c1ccc([C@H](CC2CCCC2)C(=O)Nc2nccs2)cc1 | inactive |  |
| CCC(C)/C=C(C)/C=C/C1=CC2=C(Cl)C(=O)C(C)(OC(C)=O)C(=O)C2=CN1C(CCC(=O)O)C(=O)O (configuration not stated) | inactive |  |
| CCOc1ccc2nc(SCCN3CCOCC3)[nH]c2c1 | inactive |  |
| CCC(C)C1NC(=O)C2C(C)CCN2C(=O)C(CC(O)CO)OC(=O)CCNC(=O)C(C)N(C)C(=O)C(C(C)C)N(C)C1=O (configuration not stated) | inactive |  |
| C[C@@]1(O)[C@H](O)[C@@H](CO)O[C@H]1n1cnc2c(=O)[nH]c(N)nc21 | inactive |  |
| CC1=CC[C@@]2(C)CC[C@@](O)(C(C)C)[C@@H]2[C@@H](O)C1 | inactive |  |
| COC1=CC(=O)C[C@@H](C)[C@]12Oc1cc(OC)cc(OC)c1C2=O | inactive |  |
| C[C@@H]1O[C@@H](O[C@@H]2[C@@H](O)[C@H](O[C@@H]3[C@@H](O)[C@@H](O)[C@H](O[C@H]4[C@H](OC(=O)[C@]56CCC(C)(C)C[C@H]5C5=CCC7[C@@]8(C)C[C@H](O)[C@H](O[C@@H]9O[C@H](C(=O)O)[C@@H](O)[C@H](O)[C@H]9O)[C@@](C)(CO)C8[C@H](O)C[C@@]7(C)[C@]5(C)C[C@H]6O)O[C@@H](CO)[C@@H]4O)O[C@H]3C)OC[C@H]2O)[C@H](O)[C@H](O)[C@H]1O (some centres not stated) |  | -9.03% [at 11.2 µM] (inactive) |
| CCn1cc(C2=NOC(C(=O)Nc3c(C)n(C)n(-c4ccccc4)c3=O)C2)c(C)n1 (configuration not stated) | inactive |  |
| COC(=O)c1cc(Br)cnc1N1CCC(NC2CCCCC2)C(O)C1 (configuration not stated) | inactive |  |
| C[C@@H]1O[C@@H](O[C@@H]2[C@@H](O)[C@H](O[C@@H]3[C@@H](O)[C@@H](O)[C@H](O[C@H]4[C@H](OC(=O)[C@]56CCC(C)(C)C[C@H]5C5=CCC7[C@@]8(C)C[C@H](O)[C@H](O[C@@H]9O[C@H](C(=O)O)[C@@H](O)[C@H](O)[C@H]9O)[C@@](C)(CO)C8[C@H](O)C[C@@]7(C)[C@]5(C)CC6)OC[C@H](O)[C@@H]4O)O[C@H]3C)OC[C@H]2O)[C@H](O)[C@H](O)[C@H]1O (some centres not stated) |  | 15.6% [at 11.2 µM] (inactive) |
| CC1CCC2(NC1)OC1CC3C4CC=C5CC(O[C@@H]6O[C@H](CO)[C@@H](O[C@@H]7O[C@@H](C)[C@H](O)[C@@H](O)[C@H]7O)[C@H](O)[C@H]6O[C@@H]6O[C@@H](C)[C@H](O)[C@@H](O)[C@H]6O)CCC5(C)C4CCC3(C)C1C2C (some centres not stated) | inactive |  |
